CYP2C19 inhib – blocks human cytochrome P450 2C19. CYP2C19 Supersomes, luciferin-H EGE luminescence, 30 min. P33261. inhibition, % at 5 µM. 96,000 tested, 21% active;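 active = CYP2C19 inhibition above a set limit at 5 µM in the primary screen, cut at about 50% in these data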
PostGolgi yeast – growth inhibition of a yeast mutant, post-Golgi transport screen; post-Golgi transport phenotypic cell assay; inhibition, % at 10 µM; 98,000 tested, 0.9% active;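 also: yeast cells grown in 1536-well plates; yeast grown about 18 h at 30C before absorbance read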
CYP2C9 inh – human CYP2C9 inhibition | CYP2C9 Supersomes, luciferin-H conversion, luminescence | inhibition, % at 5 µM | P11712 | 96,000 tested, 20% active;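 active = blocking of liver enzyme CYP2C9 beyond about 50% at 5 µM, limit read from the data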
Target sequence (P11712 whole entry, looked up): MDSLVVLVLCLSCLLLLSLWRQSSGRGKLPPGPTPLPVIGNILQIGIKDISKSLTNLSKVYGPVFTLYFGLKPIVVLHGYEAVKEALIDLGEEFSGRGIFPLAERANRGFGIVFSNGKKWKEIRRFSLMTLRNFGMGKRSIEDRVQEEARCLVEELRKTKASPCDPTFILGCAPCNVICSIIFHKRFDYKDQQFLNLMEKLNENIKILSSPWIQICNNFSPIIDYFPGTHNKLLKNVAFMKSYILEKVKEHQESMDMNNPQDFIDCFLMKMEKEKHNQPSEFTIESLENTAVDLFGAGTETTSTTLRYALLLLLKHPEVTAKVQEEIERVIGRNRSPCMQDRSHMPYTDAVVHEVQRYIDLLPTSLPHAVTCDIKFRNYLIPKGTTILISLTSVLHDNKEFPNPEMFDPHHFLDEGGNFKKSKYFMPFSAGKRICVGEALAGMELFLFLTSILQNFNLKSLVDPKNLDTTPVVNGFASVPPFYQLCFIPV
CYP2C19 activ – activators of human cytochrome P450 2C19 | activation factor at 5 µM | 96,000 tested, under 10 active | P33261 | recombinant CYP2C19, luciferin-H EGE luminescence; active compounds read high; 0 = fully inhibited enzyme, 1 = untreated enzyme;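 active = activation factor of at least 2 at 5 µM in the primary screen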
PostGolgi ctrl – yeast control strain growth, post-Golgi counter-screen. efflux-deficient yeast background strain, growth absorbance A615, 16 h. inhibition, % at 10 µM. 98,000 tested, 5% active. AID 738
CYP2C9 activ – activators of human CYP2C9 | P11712 | recombinant CYP2C9, luciferin-H conversion, luminescence; active compounds read high; factor 1 = untreated enzyme, 0 = blocked | activation factor at 5 µM | 96,000 tested, 1.4% active | AID 1024;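 active = activation factor of 2 or more for CYP2C9 at a 5 µM dose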
Of the large screens only hits and unclear results are named; the others gave an inactive call. This is a sample that favours compounds with a hit; in the whole collection about 32% have one here. Rule as the data show it, unless noted: active = inhibition above about 30%; inactive = the rest.

O=C(Cn1cnc2ccccc2c1=O)Nc1ccc2c(c1)OCCO2	none
CCOC(=O)c1ccccc1NC(=O)c1cc(S(=O)(=O)N2CCOCC2)ccc1F	CYP2C9 inh 58.9
Cc1ccc(S(=O)(=O)c2c(N)n(NC(=O)c3ccco3)c3nc4ccccc4nc23)cc1	none
CC(C)C(c1nnnn1C1CCCCC1)N1CCc2ccccc2C1 (stereo unspecified)	none
N#Cc1c2n(c(=S)n(-c3ccccn3)c1=O)CCCCC2	none
CC1=NC(C)Cc2ccccc21 (stereo unspecified)	none
CCOC(=O)C1=C(NC(=S)NC(=O)c2ccccc2)c2ccccc2CC1C(C)C (stereo unspecified)	CYP2C9 inh 77.0
O=C(Nc1nccs1)C1CCN(S(=O)(=O)c2cnc[nH]2)CC1	CYP2C9 inh 86
O=C(CN1CCC(n2nnc3ccccc32)CC1)NCc1cccs1	none
CC1CCc2nc(NCCO)nc(C(F)(F)F)c2C1 (stereo unspecified)	none
Cc1ccc(NC(=O)CN2C(=O)S/C(=C\c3cc(C)n(C)c3C)C2=O)cc1	CYP2C19 inhib 57
CC(C)(C)NC(=O)CSc1nc2ccccc2n1-c1ccccc1	CYP2C19 inhib 99, CYP2C9 inh 100, PostGolgi ctrl 33
O=C(CCCSc1nc2ccccc2[nH]1)Nc1nnc(-c2ccccc2)o1	CYP2C9 inh 52
Cc1cccn2c(=O)c3cc(C(=O)NCCc4ccccc4)c(=N)n(CCCn4ccnc4)c3nc12	CYP2C19 inhib 55, CYP2C9 inh 58
CCCC(=O)c1ccc(N2CCN(C(=O)c3ccccc3)CC2)c(F)c1	none
CCc1noc(C)c1C(=O)NCCc1ccc(OC)c(OC)c1	none
CN=C(Nc1ccc(Cl)cc1)c1ccc(C(F)(F)F)cc1	CYP2C19 inhib 80
O=C1c2ccccc2C(=O)N1CC1c2ccccc2CCN1C(=O)N1CCOCC1 (stereo unspecified)	none
Cc1oc(C(C)(C)C)cc1C(=O)Nc1cccc(C(=O)O)c1	CYP2C9 inh 60
CCOC(=O)C1CCN(S(=O)(=O)c2cc(Br)cc3c2N(C(C)=O)C(C)C3)CC1 (stereo unspecified)	CYP2C19 inhib 93, CYP2C9 inh 79
COc1cccc(C(=O)COC(=O)C(C)N2C(=O)c3ccccc3C2=O)c1 (stereo unspecified)	none
Fc1ccc(-n2nnnc2-c2cnc(-c3cccs3)nc2C(F)(F)F)cc1	CYP2C9 inh 86.4, PostGolgi ctrl 45.5
c1ccc(Cn2nnnc2C(c2cccs2)N2CCc3ccccc3C2)cc1 (stereo unspecified)	CYP2C19 inhib 92.4, CYP2C9 inh 70.5
COc1ccnc(Oc2ccc3ccccc3c2)c1C#N	none
COc1ccc(NC(=O)C23CC4CC(C2)CC(n2cnc(Br)n2)(C4)C3)cc1Cl	none
O=C(Cn1nc(C(F)(F)F)c2c1CCCC2)Nc1ccc2c(c1)OCO2	CYP2C19 inhib 87, CYP2C9 inh 53
CCOC(=O)C1=C(C)N(c2nonc2NC(C)=O)C(N)=C(C#N)C1c1ccccc1F (stereo unspecified)	CYP2C19 inhib 73, CYP2C9 inh 73
CCOc1ccc2ccccc2c1C(=O)N1CCN(c2ccccc2)CC1	CYP2C19 inhib 93, CYP2C9 inh 88
Cc1cc(NC(=O)CN2CCOCC2)n(-c2nc3ccccc3s2)n1	none
CC(C)c1ccc(CC(C)C2C3=C(CCCC3=O)OC3=C2C(=O)CCC3)cc1 (stereo unspecified)	CYP2C19 inhib 99, CYP2C9 inh 97
Cc1ccc(Cl)cc1N1CCN(C(=O)COc2ccc(S(=O)(=O)NC(C)C)cc2)CC1	none
CCOc1ccc(NC(=O)COC(=O)c2cccnc2)cc1	none
CCNC(=S)N(Cc1ccc2c(c1)OCO2)C1CC(=O)N(c2ccc(F)cc2)C1=O (stereo unspecified)	CYP2C19 inhib 93.8, CYP2C9 inh 71.0
CCc1ccc(C2C(C#N)=C(N)SC(N)=C2C#N)cc1	none
O=C(c1ccc(Br)o1)N1CCN(c2ccc3nnc(-c4ccccc4)n3n2)CC1	CYP2C19 inhib 79, CYP2C9 inh 88
CO/N=C(/CNC(=O)c1ccc(F)cc1)c1ccc(Cl)cc1	CYP2C19 inhib 85.5, CYP2C9 inh 64.2
CCn1cc(/C=C(/C#N)S(=O)(=O)c2ccccc2)cn1	CYP2C9 activ 3
CC(Cc1c[nH]c2ccccc12)NC(=O)C1CCCNC1=O (stereo unspecified)	none
c1ccc2c(c1)NC(CN1CCOCC1)CO2 (stereo unspecified)	CYP2C19 inhib 53.0
CC(C)(C)CC(=O)Nc1cccc2c1CCCC2	none
Fc1ccc(-c2nnc3ccc(N4CCc5ccccc5C4)nn23)cc1	CYP2C19 inhib 57, CYP2C9 inh 86, PostGolgi ctrl 59
COCCCNC(=O)c1ccc(-n2nc(C(F)(F)F)cc2-c2cccs2)cc1	CYP2C19 inhib 52.7, CYP2C9 inh 50.4
CC1(C)CC(=O)CC(C)(C)N1OC(=O)c1ccncc1	CYP2C19 inhib 66.7, CYP2C9 inh 51.7
c1ccc(N2CCN(CCc3nnc4n3CCCCC4)CC2)cc1	none
Cn1c(CNc2nc3ccccc3n2C)nc2ccccc21	CYP2C19 inhib 70
Oc1oc(-c2ccccc2)nc1C=Nc1ccccc1	none
C/C=C/c1ccc(OCCCNC)c(OC)c1	none
O=C(CSc1nnc(Cc2ccccc2)o1)NCc1ccco1	none
Cc1ccnc(NC(=O)CCc2c(C)nc3ncnn3c2C)c1	none
Cc1ccc(-c2nnc3sc(-c4ccncc4)nn23)cc1	none
COc1cccc(-n2ccnc2SCC(=O)NCc2ccccc2)c1	CYP2C19 inhib 95.5
CCCCNC(=O)c1sc(=S)n(-c2ccccc2OC)c1N	none
O=C(COC(=O)CNC(=O)c1ccco1)Nc1ccc(Cl)cn1	CYP2C19 inhib 53.5
O=C(CN1C(=O)C2C3C=CC(C3)C2C1=O)NCc1ccccc1 (stereo unspecified)	none
O=C1C2C3C=CC(C3)C2C(=O)N1/N=C/c1cn(Cc2ccc(F)cc2)c2ccccc12 (stereo unspecified)	PostGolgi ctrl 37
CC1CCN(C(=O)CCc2ccc(S(=O)(=O)NC(C)C)cc2)CC1	CYP2C19 inhib 53
CCOc1ccc(C2C(C(=O)c3ccco3)=C(O)C(=O)N2CCCn2ccnc2)cc1 (stereo unspecified)	none
O=C(Nc1ccn(Cc2ccccc2F)n1)c1ccc(COc2ccccc2Cl)cc1	CYP2C19 inhib 79, CYP2C9 inh 86
CCOC(=O)C1=NN(N=O)C2(CC(=O)N(c3cc(C)cc(C)c3)C2=O)C1 (stereo unspecified)	none

Assay outcomes (PubChem BioAssay)
